Source: PubChem (National Center for Advancing Translational Sciences (NCATS))
S16 viability: S16 Schwann cell cytotoxicity | actives 0.48% (n = 43,000) | S16 Pmp22-F2sN Schwann cells viability, CellTiter-Glo, 24 h | Potency, µM (titrated, usually from 57.5 µM), inactives show at the highest dose activity change, negative = cytotoxicity, most hits filed as cytotoxic; further: potency means the concentration at half of the fitted maximal effect; on the % scale 0 is the no-effect control and ±100 the full control effect; nearly all actives have a fitted effect of over 65% in size
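Viability was measured by CellTiter-Glo luminescence (15 min, room temperature). This followed 24 h at 37 °C of compound exposure (23 nL pin transfer) in S16 Pmp22-F2sN Schwann cells, 500-1,000 per well.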
p53null 32C tox: p53 null cell cytotoxicity, permissive temperature; AID 903; actives 0.62% (n = 55,000); Potency, µM (highest dose often 46.1 µM), for inactives: top-dose activity change, negative = cytotoxicity, hits mostly cytotoxic; H1299-neo p53 null cells, ATP luminescence, 24 h, 32C;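 further: potency means the concentration at half of the fitted maximal effect; 0% = DMSO only and -100% = full killing by 100 µM tamoxifen; nearly all actives have a fitted effect of over 55% in size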
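H1299-neo (p53 null) cells, 600/well, treated 24 h at 32C with compound up to 46 uM; ATPlite luminescence viability, normalized to DMSO and 100 uM tamoxifen; AC50 by Hill fit.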
PMP22 txn prim: modulators of PMP22 gene transcription in S16 Schwann cells. S16 Pmp22-F2sN Schwann cells, FLuc/NLuc coincidence luminescence, 24 h. Potency, µM (top dose mostly 57.5 µM), without a hit: top-dose activity change, negative = inhibition, actives largely listed as inhibitors. actives 2% (n = 43,000). AID 1508649; active means clear falling dose curves in both reporters; inconclusive means both reporters move, but less clearly or upward; inactive means either reporter flat; the % is the NLuc reporter signal; further: potency means the concentration at half of the fitted maximal effect; on the % scale 0 is the no-effect control and ±100 the full control effect
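qHTS, 1536-well. Cells seeded, compounds added by pin tool, 24 h 37C. Nano-Glo reagent 1 (lysis/FLuc), 10 min RT, read; Stop&Glo, 10 min RT, read NLuc.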
p53null 39C kill: p53 null cell cytotoxicity, nonpermissive temperature. H1299 p53-null (neo) cells, 39C, ATPlite viability, 24 h. Potency, µM (doses to about 46.1 µM), without a hit: at the highest dose activity, negative = cell killing, most hits filed as cytotoxic. actives 0.97% (n = 55,000). AID 904;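 further: potency means the concentration at half of the fitted maximal effect; 0% = DMSO only and -100% = full killing by 100 µM tamoxifen; nearly all actives have a fitted effect of over 50% in size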
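Following overnight plating at 37C (600 cells/well), H1299-neo or H1299-p53A138V cells are dosed up to 46 uM. Incubation lasts 24 hr at 39C before ATP detection.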
OvCa metastasis: inhibitors of ovarian cancer cell adhesion and invasion in omental model. AID 1963576. Potency, µM (highest dose often 45.8 µM), for the others: at the highest dose activity change, negative = inhibition, hits mostly inhibitors. actives 0.1% (n = 46,000). SKOV3ip1-GFP adhesion/invasion on 3D omental model, fluorescence;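 further: potency means the concentration at half of the fitted maximal effect; plate controls were DMSO wells for no effect and tomatine positive control wells for full effect; nearly all actives have a fitted effect of over 65% in size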
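Primary human omental fibroblast/mesothelial 3D culture pre-formed 48 h. SKOV3ip1-GFP cells added with compounds (0.36-46 umol/L), incubated 2 h RT/16 h 37 C, fixed; GFP cells quantified at 488/509 nm.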
pS6 MEF inh: inhibitors of mTORC1 signaling in Tsc2-/- p53-/- MEF cells; Tsc2-/- p53-/- MEF, phospho-rpS6 immunofluorescence/PI, 24 h; actives 0.78% (n = 44,000); Potency, µM (top dose mostly 38.3 µM), for inactives: top-dose activity change, negative = inhibition, usual class: inhibitors;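 further: potency means the concentration at half of the fitted maximal effect; plate controls were DMSO for no effect and rapamycin for full effect; nearly all actives have a fitted effect of over 50% in size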
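Immunofluorescence of rpS6 phosphorylation in Tsc2-/-, p53-/- MEFs after 24 h compound exposure, normalized to propidium iodide signal. Activity is expressed as % positive cells, thresholded with 7.5 nM rapamycin.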
NLuc sat counter: inhibits NanoLuc at saturating substrate, PMP22 counter-screen; shares compounds with PMP22 txn prim; Secreted NLuc enzyme (filtered S16 cell medium), Nano-Glo luminescence; Potency, µM (top dose mostly 57.5 µM), for the others: top-dose activity change, negative = inhibition, hits mostly inhibitors; actives 4% (n = 690); further: potency means the concentration at half of the fitted maximal effect; on the % scale 0 is the no-effect control and ±100 the full control effect
NLuc Km ctr: NanoLuc inhibition at Km substrate, PMP22 artifact check; shares compounds with PMP22 txn prim; secreted NLuc enzyme, coelenterazine luminescence, Km conditions; Potency, µM (highest dose often 57.5 µM), without a hit: at the top dose activity change, negative = inhibition, most hits filed as inhibitors; actives 5% (n = 690); AID 1508639; further: potency means the concentration at half of the fitted maximal effect; on the % scale 0 is the no-effect control and ±100 the full control effect
FLuc counter: counter-screen for PMP22 expression modulators: firefly luciferase inhibition. AID 1508640. purified P. pyralis FLuc, luminescence, 10 min. shares compounds with PMP22 txn prim. Potency, µM (highest dose often 57.5 µM), without a hit: top-dose activity, negative = inhibition, actives largely listed as inhibitors. 690 tested, under 10 active; further: % of control where 0% means no effect
Target sequence (P08659 whole entry, looked up): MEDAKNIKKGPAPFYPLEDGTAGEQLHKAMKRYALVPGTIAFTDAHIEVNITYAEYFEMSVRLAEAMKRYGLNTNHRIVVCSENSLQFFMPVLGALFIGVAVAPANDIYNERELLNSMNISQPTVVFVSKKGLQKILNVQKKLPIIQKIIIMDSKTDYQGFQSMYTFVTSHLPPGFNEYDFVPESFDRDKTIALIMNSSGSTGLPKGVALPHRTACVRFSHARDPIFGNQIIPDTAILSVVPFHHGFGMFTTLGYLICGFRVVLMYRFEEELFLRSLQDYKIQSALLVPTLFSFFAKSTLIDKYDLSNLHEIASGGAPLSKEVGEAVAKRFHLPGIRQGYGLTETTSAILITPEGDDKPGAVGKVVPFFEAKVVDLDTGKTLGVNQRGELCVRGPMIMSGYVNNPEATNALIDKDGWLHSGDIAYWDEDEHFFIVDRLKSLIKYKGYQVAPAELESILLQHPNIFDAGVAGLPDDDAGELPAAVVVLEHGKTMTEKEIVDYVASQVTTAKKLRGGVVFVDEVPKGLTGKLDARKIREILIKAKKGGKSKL
S16 viab conf: confirmation of cytotoxicity in S16 Pmp22-F2sN Schwann cells (luciferase reporters placed in the Pmp22 gene); shares compounds with PMP22 txn prim; S16 Schwann cells viability, CellTiter-Glo ATP luminescence, 24 h; Potency, µM (doses to about 57.5 µM), without a hit: top-dose activity change, negative = viability loss, hits mostly cytotoxic; actives 7% (n = 690); further: potency means the concentration at half of the fitted maximal effect; on the % scale 0 is the no-effect control and ±100 the full control effect
PMP22 txn conf: PMP22 transcription modulation, confirmatory. actives 22% (n = 690). AID 1508646. shares compounds with PMP22 txn prim. S16 Schwann cells Pmp22-F2sN, dual luciferase, 24 h. Potency, µM (doses to about 57.5 µM), without a hit: top-dose activity change, negative = inhibition, hits mostly inhibitors; active means clear falling dose curves in both reporters; inconclusive means both reporters move, but less clearly or upward; inactive means either reporter flat; the % is the FLuc reporter signal; further: potency means the concentration at half of the fitted maximal effect
* hit, by the source's call; i = inactive; ? = inconclusive; · = no result shown. Shown are actives, neighbours in structure and some others; about 3% of the full set was active somewhere. Unless noted, the call rests on the fitted dose curve; in most records, active means well fitted curve in the direction sought with a large enough effect; inconclusive means small, poorly fitted or top-dose-only effect, or another doubt; inactive means no such curve, though single readings can be large; an effect the other way counts as inactive or inconclusive.

SMILES	S16 viability	p53null 32C tox	PMP22 txn prim	p53null 39C kill	OvCa metastasis	pS6 MEF inh	NLuc sat counter	NLuc Km ctr	FLuc counter	S16 viab conf	PMP22 txn conf
O=C(c1c2c(nc3ccccc13)C(=O)N(C1CCCCC1)C2)N1CCN(c2ccc(F)cc2)CC1	4.1%	-2.3%	10µM*	-20.1%	8.4%	-4.8%	-14.5%	6.7%	-7.9%	-5.8%	-35.8%
COc1ccc(-n2nc3c(N4CCCC(C(=O)NCc5ccccc5C)C4)nnc(C)c3c2C)cc1 (configuration not stated)	25.1µM*	?	12.6µM*	15.8µM*	?	5.21µM*	-3.5%	-0.5%	-0.3%	21.7µM*	?
CCC(C)NC(=O)CSc1c2c(nc3cc(Cl)ccc13)CCCC2 (configuration not stated)	4.1%	2.1%	12.1µM*	-29.9%	3.1%	-3.1%	?	?	5.3%	7.2%	?
CCCCOc1ccc(Cn2c(=O)oc3ccc(C)cc32)cc1	0.1%	-1.0%	-11.0%	-15.5%	-7.6%	-1.4%	·	·	·	·	·
O=S(=O)(NCc1ccc(F)cc1)c1ccc(N2CCCCS2(=O)=O)cc1	?	2.6%	11.9µM*	1.5%	-5.1%	-29.7%	-1.9%	-3.4%	-1.2%	-7.2%	2.5%
CCCCN1C(=O)C(O)(c2c(C)[nH]c3ccccc23)c2cc(Br)ccc21 (configuration not stated)	-1.7%	-2.8%	?	?	?	?	·	·	·	·	·
COc1cc(NC(=O)CSc2c3c(nc4ccccc24)CCC3)cc(OC)c1OC	29.5%	-0.1%	?	3.0%	-9.9%	?	·	·	·	·	·
Cc1cnc(Nc2cccc(CN3CCOCC3)c2)nc1Nc1cccc(S(=O)(=O)NC(C)(C)C)c1	·	·	·	·	-28.4%	·	·	·	·	·	·
Nc1nccc(Oc2ccc(NC(=O)c3c[nH]cc(-c4ccc(F)cc4)c3=O)cc2F)c1Cl	·	·	·	·	-14.3%	·	·	·	·	·	·
CCCNC(=O)c1cnn2c(C)c(Cc3c(C)cc(C)cc3C)c(C)nc12	?	21.5%	15.8µM*	7.3%	-2.1%	2.1%	?	21.7µM*	-1.9%	-15.4%	?
COc1ccc(OCc2ccc(-c3nc(C#N)c(N4CCC(C)CC4)o3)o2)cc1	-2.5%	0.5%	6.7µM*	16.2%	-3.6%	-1.7%	-9.7%	0.0%	-0.2%	8.4%	-3.1%
O=C(CC1(O)C(=O)Nc2cc(Cl)cc(Cl)c21)c1ccccc1O (configuration not stated)	·	4.3%	·	-11.7%	·	·	·	·	·	·	·
